Hit rate of the full screen: of about 53,000 sequences, about 3,700 (7%) were called active. This excerpt belongs to a sample that is enriched for actives. Unmarked numbers belong to inactive results.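 How the source made its calls: active means gene knockdowns whose robust z-score for IL-1 alpha signal is at least 2 or at most -2, so actives lie on both sides; inactive means the rest.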
assay: Components of the Cytosolic LPS Sensing Pathway: Gene Identification via Genome-wide siRNA Screen; conditions: RAW264.7 macrophages, IL-1a HTRF, actives lie on both sides, screened at 100 nM (by protocol), cells primed 5 h with Pam3CSK4 first;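 further: robust z of the log signal after scaling to non-targeting control siRNA wells of the plate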
Summary of the method: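 Knockdown: 100 nM siRNA, 48h, RAW264.7. Stimulation: Pam3CSK4 5 h, then LipidA via TransIT-TKO 24 h. Output: supernatant IL-1a HTRF, negative-control-normalized, log robust z-score; viability by CellTiter-Glo.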

Sequence | z-score
CGAUAAUGAAAGUGACCAUTT against Uri1 | -0.0814
GGUACUACAAGCUAGCUGUTT against Scd4 | -0.114
GGAGACAUGCAAUGAACUUTT against Ica1l | 1.02
CCUACGGCAAACAGAGACUTT against Klk6 | -2.29 (active)
GGCCUCUGAGGACAAGUUUTT against Als2cl | 0.0383
GGGCCAUCUCUCAAUUAUGTT against Gga2 | 1.93
GCACAGCUAAACUUAACUATT against Taz | 0.711
GGAAAUGUGGAAUACACCGTT against Prl7a2 | 1.39
GGAUUCAGGAACACGGAGATT against D17H6S53E | 2.29 (active)
GGAACACUGGAAAAAUGUUTT against Ldhc | 0.176
GCUCAUUCCAGGUAUCUGATT against Fcna | -1.19
GGUACAAUGGCACUGUCACTT against Chrna5 | -1.29
GCCAAGAGUUUGAUAUAUATT against Plekhg3 | 1.79
CGAAACACUCAAGGUUGUATT against Creb3l2 | -0.314
CCAGUCCUACUUAGCAAAGTT against Lrrc75a | -1.48
GGAAAUCACUGGUUUUCAATT against Asah2 | 2.88 (active)
GGGAUAUCCCAGAACAAGATT against Vps37a | 0.336
CCUCAUGGUGAUGAUAUCCTT against Taar6 | -1.35
GCUCUACCUCAGAUAAAGGTT against Banf2 | -2.45 (active)
GUCCUCCAUGAAGAAGCUCTT against Prm3 | -0.953
CCUCUCUACAUCCACUACUTT against Pogz | 3 (active)
GGUUAUGCCUUCAGUGAAGTT against Prep | -0.14

Sequence | z-score
GGUUUUUGUCCCAUCUUGGTT against Zc3h12d | 0.228
CGUGAAGAUUCUUAAGGCGTT against Ppil1 | 0.716
GGUGGAUUUUGAAACUAUUTT against Pcdhb17 | 1.11
GGAUGUGUCGGGAAAUGCUTT against Frmd5 | -1.7
UGAAAAGAGCAAUGAAGAATT against Olfr177 | -0.36
CCUUUCAGACCAGUUCAUUTT against Ppp1r17 | 0.193
GGCUAUAGGUUUCUGGGAATT against Fzd6 | 4.94 (active)
GGCUUCUUUUUAAAAGUAGTT against Pcid2 | -1.28
GGACAAUUGGGCCAAACUGTT against Mpv17 | 0.103
GGUCAUCUUCCUUUUUGCUTT against Olfr1501 | -1
GCCUUAAAAGACCUGACGUTT against Abca8b | 2.12 (active)
GCGAGCUAAUGUCACAUUCTT against Il17ra | 3.74 (active)
GCUAUUGGGACUUAGAACATT against Slc26a9 | 0.191
GACAAGCUGUGGAGAAGUGTT against Lce1b | 0.298
GCUGUGACUCUACUGGAGGTT against Zfp397 | 0.746
CCAAUGUGCUCAUGCUCUATT against Nodal | 1.06
GAUGGUCCAGAGCGACUUCTT against Pou3f3 | 2.14 (active)
GGUGACAGGAAAGUUCUGUTT against Gsdmc2 | 2.07 (active)
CGUGGAGUAAGGAGAAUAUTT against Ints7 | 0.364
GGAAACCUGCUCAUAGUGGTT against Olfr1188 | 0.54
GGACAGUUUGAUGAUGCCGTT against Coprs | -2.87 (active)
CCAUGGAAUUCAAUUCCUUTT against Vmn2r66 | 0.0798

Sequence | z-score
GGACAGUGAAGAGGAUUCCTT against Anapc15 | -0.988
GCGGCGCAUGACUGAAAGATT against Chd8 | 0.86
GGAGAAAUUCCCUUGCCACTT against Kbtbd12 | -0.0157
GGCCUGAAAAGACUGAUAATT against Vmn2r26 | 1.18
GGAGCUUGAUUCGAAGCCUTT against Bik | -0.364
GGAAUUCAUGAACUACUAUTT against Capsl | -2.07 (active)
GCCACGACCUGGAACAACUTT against Taf6l | -0.479
GGAUUCCAGAGAAAUGUGATT against Lrrc66 | -2.62 (active)
GGAGCUUUUAAGAAUGUGGTT against Ireb2 | -1.57
GCUACUCUCUAUUGGUUUUTT against Gpr45 | 2.45 (active)
GGCCUUUGAGGUCUACAUATT against Icam2 | 0.323
GGAGAUGGUUAUGUGGGAUTT against Tgoln2 | 0.879
GGGAGAUGCAACCUCUCUUTT against Dennd5b | 2.91 (active)
GGCGUAAAAUUCAAACUCATT against Cr2 | 1.02
GCUUUGGUGCACUUGCUUUTT against Akr1c13 | 2.2 (active)
GUUCGGUACAACUUUUCUGTT against Alx4 | 0.326
GGUGGUAUCUGUAUUCUAUTT against Olfr1106 | 2.6 (active)
GGUUUAGGGUCAAGAUAUUTT against Ttf2 | -1.39
GGCUGAGUUAUUUGUGACATT against Syt13 | -1.41
UGCUGUGGUCACUCCCAUGTT against Olfr457 | -2.04 (active)
CGCAUUACAUUAGCCAAAATT against Ttc28 | 1.21
CCAAUGCAAUGUUAGCUUUTT against Tas1r3 | 0.898

Sequence | z-score
GGAUAGAUUUUAGGUAUUGTT against Htr5b | -0.475
GGGUUGAAUAUGUAGCUUGTT against Dsg1a | 0.697
GGAGGGUACUCACAGGAAATT against Olfr411 | -2.05 (active)
GGGUGUUUGGAGAUUGUGUTT against Heatr3 | -2.93 (active)
GGGUGAAAGCUGACUUUAATT against Rnh1 | -1.57
CCAUUGGAUCCAUUCCUAUTT against Plcd3 | -0.984
GGAAGGUUUGUUGUUUUGUTT against Apon | -1.58
GGCCAAAAGUAUGAAAGUATT against Tspan1 | 0.45
GGUUGUGAUGUGGUGGUCATT against Mdh2 | 1.3
GCUGAGGCAAUUUCAACUUTT against Ctla4 | 0.169
GCCUUUUAGCUGUUCAGGATT against Nlrc5 | 1.83
CCCACUUAUAUAUGUAGUUTT against Wdyhv1 | 0.282
GGCACUAAUGGAGAGACUGTT against Nr6a1 | 3.53 (active)
GGACUCUGAUCUGGAGUAGTT against Slc51a | -0.397
GGCCUAGUUCCAGUUAUGCTT against Olfr1093 | -1.41
GGAAGCAAUGUGAGAAAUUTT against Tmem91 | 2.54 (active)
GCCAGUGUUGGUUAUAAAATT against Isg15 | 0.673
GGAAAGAUUGUACCAGUUGTT against Cmpk1 | 2.58 (active)
GGUGUUUGUUCGGAAGCUCTT against Pes1 | -0.345
CCUAUUAAUAUGGAAAGUGTT against Arcn1 | 0.675
GCUCCUGUAGACAGGUUAGTT against Serac1 | -1.39
GCUGAAGGAUCCCAUUAGATT against Cbx2 | -1.68

Sequence | z-score
GGACAACAUAUUCUGAUAATT against Stmnd1 | 1.68
GGAAACAAAAGGAUUUCUGTT against Fbxl13 | 1.24
GUGGAUUAGGGAAUUUCAUTT against Mrgprb1 | 1.84
GGGAGACCGGCAAAAAAAATT against Pde1b | 0.999
CCCUGAAGUUUAUGCAACATT against Ttyh2 | -3.02 (active)
GGUCAGAUUCCUGAAAUUATT against Vbp1 | -0.807
CCGAUUGAAUUACUCAGCATT against Bcas2 | 0.226
GCUAUACGAAGACUUCAGCTT against Hdhd3 | 0.972
GCAGGAUUGAAACAUGUAUTT against Tcl1b3 | -0.298
GGCCGUUUCCUACCUCAUGTT against Cckbr | -1.09
GCCUCUCAUUAGCAGUCAATT against Fbxl15 | -1.92
GGUUAAGUGUGUUAAGUUCTT against Cipc | 1.48
CGAGAAGUACAAAAGGGAGTT against Ccdc103 | -0.768
GCCAUGUGAUCGAAUCCAGTT against Clip2 | -0.0773
CCUGGUACAAGGAACCAGUTT against Zim1 | 0.285
GGACAAUGUGAUGAAGAUUTT against Fgfr3 | -0.843
GGGACUGGAUCCUUGAUAUTT against Ebi3 | 0.677
GGUCUUCAAGAACUGUAGCTT against Bcl11b | 1.09
GCUAUGUCAACAGUAACAUTT against Mmel1 | -0.683

Reference: PubChem BioAssay AID1508600 (Functional Genomics Laboratory (NCATS/FGL), 2020)
